These results are taken from PubChem BioAssay (Tox21).

Experiment [1] in a line: qHTS RealTime-Glo MT Cell Viability Assay in HepG2 cells - 24 hour (AID 1224867). Note: nearly all actives have a fitted effect of over 50% in size. The procedure, abridged: (§1)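 Real-time, nonlytic viability: 600 HepG2 cells/well mixed with NanoLuc enzyme plus prosubstrate; 5 h settle, compound (DMSO) added by pintool; luminescence monitored over 40 h at 37 C.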
Experiment [2] in a line: qHTS RealTime-Glo MT Cell Viability Assay in HEK293 cells - 32 hour (AID 1224868). Note: top concentration of the series differs between compounds; nearly all actives have a fitted effect of over 50% in size. The procedure, abridged: (§2)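 Cells + reagent dispensed (600 cells/well, HEK293) → 5 h at 37 C/5% CO2 → 23 nL compound in DMSO pinned → 40 h at 37 C → luminescence read at 0, 8, 16, 24, 32, 40 h.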
(qHTS replaces the single test concentration by a dilution series.)

The nature of experiment [3]: A CellTox Green Cytotoxicity Assay to monitor cytotoxicity in HEK293 cells - 0 hour (AID 1224869). Note: nearly all actives have a fitted effect of over 50% in size. The procedure, abridged: (§3)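 Read-out: fluorescence of a cell-impermeant cyanine dye staining DNA of dead cells, proportional to cytotoxicity. HEK293, 600 cells/well with reagent, compound (23 nL DMSO) added after 5 h; reads at 0, 8, 16, 24, 32, 40 h.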
The nature of experiment [4]: qHTS RealTime-Glo MT Cell Viability Assay in HepG2 cells - 40 hour (AID 1224870). Note: nearly all actives have a fitted effect of over 50% in size. A digest of the protocol:
(§4)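 Real-time viability: cells seeded at 600 per well together with NanoLuc and cell-permeant prosubstrate, compounds added after 5 h incubation. Luminescence tracked at 0, 8, 16, 24, 32 and 40 h of exposure.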

Experiment [5] can be described thus: A CellTox Green Cytotoxicity Assay to monitor cytotoxicity in HEK293 cells - 40 hour (AID 1224871). Note: nearly all actives have a fitted effect of over 45% in size. Note: potency is the fitted concentration of half-maximal effect. A digest of the protocol: as §3
Experiment [6] in a line: qHTS RealTime-Glo MT Cell Viability Assay in HEK293 cells - 16 hour (AID 1224872). A digest of the protocol:
as §2

Experiment [7] in a line: qHTS RealTime-Glo MT Cell Viability Assay in HepG2 cells - 8 hour (AID 1224873). Note: nearly all actives have a fitted effect of over 55% in size. A digest of the protocol:
as §4

Experiment [8] is described as follows: qHTS RealTime-Glo MT Cell Viability Assay in HEK293 cells - 40 hour (AID 1224874). Note: nearly all actives have a fitted effect of over 50% in size. The note with it: RealTime-Glo luminescence; max response: hits give low values. A digest of the protocol:
(§5)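 Luminescence readout at each listed time point; HEK293, 600 cells/well, RealTime-Glo MT reagent added with cells; compounds pinned (23 nL in DMSO) after 5 h at 37 C; continuous culture at 37 C.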

The nature of experiment [9]: A CellTox Green Cytotoxicity Assay to monitor cytotoxicity in HepG2 cells - 16 hour (AID 1224876). Note: nearly all actives have a fitted effect of over 45% in size. The procedure, abridged:
(§6)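 HepG2, 600 cells/well premixed w/ CellTox Green; 5 h settle, 37 C/5% CO2; pintool cpd add (DMSO); 37 C, 40 h; fluorescence read at 0, 8, 16, 24, 32, 40 h.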

Experiment [10] in a line: qHTS RealTime-Glo MT Cell Viability Assay in HepG2 cells - 32 hour (AID 1224877). Note: nearly all actives have a fitted effect of over 55% in size. A digest of the protocol:
as §1

Experiment [11] is described as follows: A CellTox Green Cytotoxicity Assay to monitor cytotoxicity in HepG2 cells - 24 hour (AID 1224878). Note: nearly all actives have a fitted effect of over 45% in size. The procedure, abridged: as §6
A short description of experiment [12]: A CellTox Green Cytotoxicity Assay to monitor cytotoxicity in HepG2 cells - 40 hour (AID 1224879). Note: nearly all actives have a fitted effect of over 40% in size. The procedure, abridged: as §6
Experiment [13] can be described thus: qHTS RealTime-Glo MT Cell Viability Assay in HEK293 cells - 0 hour (AID 1224880). Note: top concentration of the series differs between compounds; nearly all actives have a fitted effect of over 45% in size. The procedure, abridged:
as §5

The nature of experiment [14]: A CellTox Green Cytotoxicity Assay to monitor cytotoxicity in HEK293 cells - 32 hour (AID 1224881). Note: nearly all actives have a fitted effect of over 40% in size. Note: potency is the fitted concentration of half-maximal effect. A digest of the protocol:
as §3

Experiment [15] in a line: A CellTox Green Cytotoxicity Assay to monitor cytotoxicity in HepG2 cells - 0 hour (AID 1224882). Note: nearly all actives have a fitted effect of over 35% in size. The procedure, abridged: as §6
Experiment [16] in a line: A CellTox Green Cytotoxicity Assay to monitor cytotoxicity in HepG2 cells - 32 hour (AID 1224883). Note: nearly all actives have a fitted effect of over 50% in size. The procedure, abridged:
as §6

The nature of experiment [17]: A CellTox Green Cytotoxicity Assay to monitor cytotoxicity in HEK293 cells - 8 hour (AID 1224884). Note: nearly all actives have a fitted effect of over 35% in size. The procedure, abridged: as §3
Experiment [18] is described as follows: qHTS RealTime-Glo MT Cell Viability Assay in HepG2 cells - 16 hour (AID 1224885). Note: nearly all actives have a fitted effect of over 50% in size. The procedure, abridged: as §1
Experiment [19] in a line: A CellTox Green Cytotoxicity Assay to monitor cytotoxicity in HEK293 cells - 24 hour (AID 1224875). A digest of the protocol:
as §3

The structures appear in SMILES notation. A number with no mark means an inactive call. Inconclusive results are not listed. Active and inactive are the calls of the source. Calls come from the whole dose curve; as a rule, active = well fitted curve in the direction sought with a large enough effect in the repeat runs; inconclusive = weak or mixed curves; inactive = no such curve, though single readings can be large; an effect the other way counts as inactive or inconclusive.
% is set by controls: 0 for no effect and ±100 for the full control effect.

In the case of `O=C(O)[C@H](O)c1ccccc1`, the outcome in experiment [1], in [4], in experiment [7], in [10] and in [18] was inactive. The Potency entry in [2], in experiment [3], in [5], in experiment [6], in experiment [9] and in [11] was “inactive” in each case. In addition, the Potency entry in [12], in experiment [13], in [14], in experiment [15], in [16] and in experiment [17] was “inactive” throughout. Besides, the max response in [8] was 0.819%.
`CCCCCc1cccc(=O)o1`: the outcome in experiment [1], in [4], in experiment [7], in [10] and in [18] was inactive. In addition, the Potency result in [2], in experiment [3], in experiment [5], in experiment [6], in experiment [9] and in experiment [11] was “inactive” in each case. Besides, the Potency result in [12], in [13], in [14], in experiment [16] and in experiment [17] was “inactive” throughout. Further, in [8], the max response is -0.0336%.
As to `CCCC(=O)OC/C=C(\C)CCC=C(C)C`, the compound was called inactive in [1], in experiment [4], in experiment [7], in experiment [10] and in experiment [18]. Also, the Potency result in experiment [2], in experiment [3], in [6], in [9], in experiment [11] and in experiment [12] was “inactive” throughout. In addition, the Potency result in experiment [13], in experiment [15], in experiment [16] and in [17] was “inactive” throughout. Also, the Potency in [5] and in experiment [14] was 49 µM (active) each time. In experiment [8], the max response was 10.7%.
Turning to `Cc1ccc(C(C)NC(=O)[C@@H](NC(=O)OC(C)C)C(C)C)cc1` (stereo partly drawn), the outcome in experiment [1], in [4], in [10] and in experiment [18] was inactive. For the same compound, the Potency entry in experiment [2], in experiment [3], in experiment [5], in experiment [6], in experiment [19] and in experiment [9] was “inactive” in each case. The Potency entry in experiment [11], in experiment [12], in experiment [13], in experiment [14], in experiment [15] and in experiment [16] was “inactive” each time. Moreover, the Potency result in experiment [17] was “inactive”. Besides, the max response in experiment [8] was -6.73%.
In the case of `OC1(c2ccc(Cl)cc2)CCNCC1`, the compound was called inactive in experiment [1], in experiment [4], in experiment [10] and in experiment [18]. Moreover, the Potency result in experiment [2], in [3], in experiment [5], in experiment [19], in experiment [11] and in experiment [12] was “inactive” each time. The Potency result in experiment [13], in experiment [14], in experiment [15], in experiment [16] and in experiment [17] was “inactive” throughout. For the same compound, the max response in experiment [8] is 3.5%.
As for `CCCCCCC1(C)CCC(=O)O1` (stereo not drawn), the compound was classed as inactive in experiment [1], in experiment [4], in experiment [10] and in experiment [18]. For the same compound, the Potency entry in experiment [2], in [3], in experiment [5], in [6], in experiment [19] and in experiment [9] was “inactive” in each case. The Potency result in experiment [11], in experiment [12], in experiment [13], in experiment [14], in experiment [15] and in experiment [16] was “inactive” each time. In addition, in experiment [17], the Potency entry is “inactive”. Also, in experiment [8], the max response was 3.32%.
Turning to `CC(=O)OC(C)=O`, the compound was called inactive in experiment [1], in experiment [4], in [10] and in [18]. Moreover, the Potency entry in experiment [2], in experiment [3], in experiment [5], in experiment [6], in [19] and in [9] was “inactive” each time. For the same compound, the Potency result in experiment [11], in experiment [12], in experiment [13], in [14], in experiment [15] and in experiment [16] was “inactive” throughout. Also, the Potency result in experiment [17] is “inactive”. Moreover, the max response in [8] was 9.5%.
For the compound `CC(C)=CCC/C(C)=C/COC=O`, the call in [1], in experiment [4], in [10] and in experiment [18] was inactive. Moreover, the Potency entry in experiment [2], in [3], in experiment [5], in experiment [6], in experiment [9] and in [11] was “inactive” throughout. Moreover, the Potency result in [12], in [13], in [14], in experiment [16] and in experiment [17] was “inactive” in each case. Moreover, in [8], the max response was 0.565%.
As for `CC(O)CC(C)O` (stereo not drawn), the call in experiment [1], in experiment [4], in experiment [7], in experiment [10] and in [18] was inactive. The Potency entry in experiment [2], in experiment [3], in experiment [5], in experiment [6], in experiment [19] and in [11] was “inactive” each time. The Potency result in experiment [12], in experiment [13], in [14], in experiment [15], in experiment [16] and in experiment [17] was “inactive” in each case. Moreover, the max response in [8] was 0.995%.
Take `CCCCOCC(C)O` (stereo not drawn): the compound was called inactive in experiment [1], in experiment [4], in [10] and in experiment [18]. For the same compound, the Potency entry in [2], in [3], in [5], in [6], in experiment [19] and in experiment [9] was “inactive” each time. Moreover, the Potency entry in experiment [11], in experiment [12], in [13], in [14], in experiment [15] and in experiment [16] was “inactive” in each case. For the same compound, in experiment [17], the Potency entry is “inactive”. The max response in experiment [8] was 10.5%.
Regarding `CC(=O)O[Si](C)(OC(C)=O)OC(C)=O`, the call in experiment [1], in experiment [7], in [10] and in [18] was inactive. In addition, the Potency entry in [2], in [3], in experiment [6], in [19], in [9] and in experiment [11] was “inactive” each time. Also, the Potency entry in [12], in [13], in experiment [14], in experiment [15], in experiment [16] and in experiment [17] was “inactive” throughout. Besides, the max response in experiment [8] is 7.61%.
For `CC(C)CCOC(=O)c1ccccc1`, the compound was called inactive in experiment [1], in experiment [4], in experiment [10] and in [18]. For the same compound, the Potency result in [2], in experiment [3], in experiment [6], in experiment [9], in experiment [11] and in experiment [12] was “inactive” in each case. Also, the Potency entry in [13], in experiment [14], in experiment [15], in [16] and in experiment [17] was “inactive” in each case. Further, the max response in [8] was -0.72%.
In the case of `CCCC(=O)Nc1ccc(OCC(O)CNC(C)C)c(C(C)=O)c1` (stereo not drawn), the result in [1], in experiment [4], in experiment [7], in [10] and in experiment [18] was inactive. The Potency entry in experiment [2], in experiment [3], in experiment [6], in experiment [11], in experiment [12] and in experiment [13] was “inactive” throughout. Besides, the Potency entry in experiment [14], in experiment [15], in experiment [16] and in experiment [17] was “inactive” in each case. Also, the max response in experiment [8] was 4%.
Consider `CCCCCCCCCCCCCCCCCC#N`, for which the call in [1], in experiment [10] and in [18] was inactive. Further, the Potency result in experiment [2], in experiment [3], in experiment [5], in experiment [6], in experiment [19] and in experiment [11] was “inactive” in each case. The Potency result in experiment [12], in experiment [13], in experiment [14], in [15], in [16] and in experiment [17] was “inactive” each time. Further, the max response in experiment [8] is -5.42%.
As for `OCC1CCC(CO)CC1` (stereo not drawn), the result in [1], in [4], in experiment [7], in experiment [10] and in experiment [18] was inactive. The Potency entry in experiment [2], in experiment [3], in experiment [6], in [19], in experiment [9] and in [11] was “inactive” throughout. Also, the Potency result in [12], in [13], in experiment [14], in experiment [15], in experiment [16] and in experiment [17] was “inactive” in each case. Besides, the max response in [8] is 6.03%.
